Bioassay records deposited in PubChem BioAssay by National Center for Advancing Translational Sciences (NCATS).
HT1080 IDH1KD tx: kills HT-1080 cells with IDH1 knockdown. HT-1080 IDH1 knockdown viability, ATP luminescence, 48 h. Potency, µM (highest dose often 46.1 µM), for inactives: at the top dose activity, negative = toxicity, actives largely listed as cytotoxic. 360,000 tested, 2% active. AID 686971;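 further: potency means the concentration at half of the fitted maximal effect; 0% = DMSO wells and -100% = cell-free medium wells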
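IDH1KD HT-1080 cells, 750/well, RPMI + 5% FBS; compound pinned after 2 h settling; 48 h, 37 °C; CellTiter-Glo luminescence; % activity normalised to DMSO and no-cell wells; curves fitted, classed by r2 and efficacy.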
12-LOX inh: inhibitors of human 12S-lipoxygenase ALOX12 | purified 12hLO, xylenol orange hydroperoxide absorbance | Potency, µM (highest dose often 108 µM), without a hit: top-dose activity change, negative = inhibition, usual class: inhibitors | 580,000 tested, 1.1% active; further: potency means the concentration at half of the fitted maximal effect
Target sequence (P18054 whole entry, looked up): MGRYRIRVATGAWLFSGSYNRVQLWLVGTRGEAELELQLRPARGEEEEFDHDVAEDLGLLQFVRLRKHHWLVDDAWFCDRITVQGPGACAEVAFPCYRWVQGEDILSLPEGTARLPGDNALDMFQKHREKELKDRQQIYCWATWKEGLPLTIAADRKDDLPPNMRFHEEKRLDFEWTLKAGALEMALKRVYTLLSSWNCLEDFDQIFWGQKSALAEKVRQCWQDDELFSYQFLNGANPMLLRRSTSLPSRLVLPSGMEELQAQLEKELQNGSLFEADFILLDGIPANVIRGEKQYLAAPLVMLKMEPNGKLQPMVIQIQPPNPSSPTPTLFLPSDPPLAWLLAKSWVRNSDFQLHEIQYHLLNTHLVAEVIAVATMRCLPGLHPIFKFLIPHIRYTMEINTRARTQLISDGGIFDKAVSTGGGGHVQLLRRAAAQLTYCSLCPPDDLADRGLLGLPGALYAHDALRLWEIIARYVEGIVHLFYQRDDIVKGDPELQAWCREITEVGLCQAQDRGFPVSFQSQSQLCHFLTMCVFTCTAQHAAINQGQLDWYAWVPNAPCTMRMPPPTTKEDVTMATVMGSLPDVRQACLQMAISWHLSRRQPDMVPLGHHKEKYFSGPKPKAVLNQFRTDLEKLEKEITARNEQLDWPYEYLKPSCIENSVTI
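Purified human 12hLO (150 nM final) in 25 mM Hepes, 0.01% Triton X-100, pH 7.0 was preincubated 15 min at room temperature with compound. Then 40 uM arachidonic acid was added, 30 min. Hydroperoxide was read by Fe-XO absorbance ratio 573/405 nm.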
IL-1B inflam inh: blocks inflammasome-driven IL-1 beta release. THP-1 LPS/ATP IL-1B secretion, AlphaLISA, 16 h; hits give low values. activity change, % at 57.5 µM. 360,000 tested, 4.7% active. AID 743279; in the data active means activity change below about -50%; inconclusive means mostly about -30% to -49%
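Secreted IL-1B measured by AlphaLISA bead assay after 16 h compound exposure of THP-1 cells; compounds (final up to 57.5 uM) added 1 h before LPS (250 ng/mL) and ATP (1.25 mM) stimulation; lower signal means less secretion.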
DT40 TDP1 no CPT: qHTS for Inhibitors of human tyrosyl-DNA phosphodiesterase 1 (TDP1): qHTS in cells in absence of CPT; DT40 Tdp1-/- hTDP1 cells, no CPT, ATP luminescence, 48 h; Potency, µM (titrated, usually from 46.2 µM), for the others: top-dose activity change, negative = growth inhibition, usual class: inhibitors; 420,000 tested, 15% active; further: potency means the concentration at half of the fitted maximal effect; nearly all actives have a fitted effect of over 55% in size
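Chicken DT40 Tdp1-/- cells stably complemented with human TDP1 were seeded at 400 cells/well with DMSO in place of 20 nM camptothecin. After compound pinning, cells grew at least 48 hr at 37 °C; viability read by CellTiter-Glo luminescence.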
HT1080NT lethal: kills 2HG-producing HT-1080-NT fibrosarcoma cells | 360,000 tested, 1.6% active | HT-1080-NT fibrosarcoma viability, CellTiter-Glo ATP luminescence, 48 h | Potency, µM (top dose mostly 46.1 µM), for inactives: at the top dose activity, negative = less viability, usual class: cytotoxic | AID 686970;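 further: NT is the 2HG producing partner of a matched IDH1 knockdown line; potency means the concentration at half of the fitted maximal effect; 0% = DMSO-treated cells and -100% = media-only wells without cells; nearly all actives have a fitted effect of over 55% in size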
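750 cells/well, RPMI + 5% FBS; 2 h settle, compound pin-transfer, 48 h at 37 degrees C. CellTiter-Glo 10 min RT, luminescence. Normalized to DMSO and media-only wells.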
TDP1 cell CPT: growth inhibition of DT40 Tdp1-/-;hTDP1 cells with camptothecin (screen for TDP1 inhibitors) | chicken DT40 Tdp1-/-;hTDP1 cells + 20 nM CPT, ATP luminescence, 48 h | Potency, µM (top dose mostly 46.2 µM), for the others: at the highest dose activity change, negative = growth inhibition, usual class: inhibitors | 420,000 tested, 12% active; further: potency means the concentration at half of the fitted maximal effect; nearly all actives have a fitted effect of over 55% in size
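Cell growth measured by CellTiter-Glo luminescence after a minimum 48 h, 37 C compound exposure with 20 nM CPT in Tdp1-knockout DT40 cells stably expressing hTDP1, seeded 400/well; qHTS titration format.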
Numbers without * were called inactive; u = inconclusive; x = no result shown; ! = repeats disagree; [ ] = remark or other dose. This excerpt belongs to a sample that is enriched for hits. Unless noted, the call rests on the fitted dose curve; in most records, active means well fitted curve in the direction sought with a large enough effect; inconclusive means small, poorly fitted or top-dose-only effect, or another doubt; inactive means no such curve, though single readings can be large; an effect the other way counts as inactive or inconclusive. Unless noted, on the % scale 0 is the no-effect control and ±100 the full control effect.

SMILES	HT1080 IDH1KD tx	12-LOX inh	IL-1B inflam inh	DT40 TDP1 no CPT	HT1080NT lethal	TDP1 cell CPT
Cc1ccc(N=Nc2cc(C)ccc2N)cc1	u	u	10	0%	u	-26%
COc1cccc(C(c2nnnn2-c2ccc3c(c2)OCCO3)N2CCC(n3c(=O)[nH]c4ccccc43)CC2)c1OC (stereo not drawn)	u	-1%	32	2.3µM*	u	2.9µM*
Cn1c(=O)oc2cc(S(=O)(=O)N3CCCC(C(=O)N4CCN(c5cccc(Cl)c5)CC4)C3)ccc21 (stereo not drawn)	x	-7%	x	8.2µM*	x	9.2µM*
C=C(C)C(=O)OC[N+](C)(C)CCOC(=O)C(O)(c1ccccc1)C1CCCC1 (stereo not drawn)	x	10%	x	x	x	x
C[C@]12CC[C@H](O)CC1=CC[C@H]1[C@H]3CCC(=O)[C@@]3(C)CC[C@@H]12	x	0%[57.4 µM]	x	x	x	x
CCCN(CCC)[C@@H]1CCc2c(OC)cccc2[C@@H]1C	x	1%	x	15µM*	x	u
Cc1cc(OCC(=O)N2CCC(C(=O)NCC(C)C)CC2)c2c3c(c(=O)oc2c1)CCCC3	15%	-15%	46	13µM*	13%	-19%
COc1cc(CC2C(=O)N(C)C(=O)N(C)C2=O)ccc1OCc1ccccc1	6%	-8%	0	-19%	10%	u
C#CCOc1ccc(CCN)cc1	x	-19%	x	x	x	x
CC=C(C)C(=O)O[C@H]1C(C)=C2[C@@H]3OC(=O)[C@@](C)(O)[C@@]3(O)[C@@H](OC(=O)CCC)C[C@](C)(OC(C)=O)[C@@H]2[C@@H]1OC(=O)CCCCCCC	x	u	x	0.12µM*	x	0.21µM*
C[C@]12CC[C@@H]3c4ccc(O)cc4C[C@@H](CCCCCCCCCS(=O)CCCC(F)(F)C(F)(F)F)[C@H]3[C@@H]1CC[C@@H]2O (stereo partly drawn)	x	-18%[22.9 µM]	x	u	x	-40%
C[C@]12CC[C@H]3[C@@H](CCC4=CC(=O)CC[C@@]43C)[C@@H]1CC[C@@H]2C(=O)CO	-23%	-4%	-13	10µM*	u	u
Cc1c(C(=O)N2CCC3(CC2)OCCO3)sc2ncnc(N3CCc4ccccc4C3)c12	u	1%	-14	23µM*	-19%	16µM*
COc1cc(-c2ccc(-[n+]3nc(-c4ccccc4)nn3-c3ccc([N+](=O)[O-])cc3)c(OC)c2)ccc1-[n+]1nc(-c2ccccc2)nn1-c1ccc([N+](=O)[O-])cc1	x	x	x	6µM*	x	2.7µM*
CCn1cc(C(=O)N(Cc2ccc(F)cc2)C2CC2)c2ccccc21	x	4%	x	x	x	x
COc1ccc(NC(=O)N2CC3(CCN(C(=O)Oc4ccccc4)CC3)C2)cc1	x	-2%[57.4 µM]	x	-30%	x	-7%
CCN(CC)S(=O)(=O)c1ccc(C(=O)NC(=S)N2CCN(c3ccccc3O)CC2)cc1	-16%	u	-20	18µM*	-7%	u
O=C(Nc1cc[c]([Sb](=[O])([OH])[OH])cc1)c1ccccc1	x	x	x	-19%	x	-10%
CC[C@H]1CN2CC[C@H]1C[C@@H]2CNS(=O)(=O)c1cccc(F)c1	x	13%[176 µM]	x	x	x	x
CC(C)c1ccc(CNC(=O)c2ccc(N3CCCC3)c(NC(=O)NCc3ccccc3)c2)cc1	x	0%	x	23µM*	x	15µM*
CN(C)c1ccc(N=O)cc1	x	x	x	5µM*	x	0.56µM*
C=C[C@H]1CN2CC[C@H]1C[C@@H]2CNC(=O)C(N)=O	x	19%[176 µM]	x	x	x	x
COc1cc2c(cc1OCC1CC1)NC(=O)C21CCN(CCC(C)C)CC1	x	34%[176 µM]	x	x	x	x
CSc1ccc(C2SCC(=O)Nc3n[nH]c(C)c32)cc1 (stereo not drawn)	x	-12%	x	x	x	x
CN(C(=O)c1cn(Cc2ccccc2)c2ccccc12)C1CCS(=O)(=O)C1 (stereo not drawn)	x	16%	x	x	x	x
SMILES	HT1080 IDH1KD tx	12-LOX inh	IL-1B inflam inh	DT40 TDP1 no CPT	HT1080NT lethal	TDP1 cell CPT
O=C1CCN(C(=O)CCCn2c(=O)oc3ccccc32)CC1	6%	11%	17	-5%	3%	20%
CCOC(=O)c1ncn2c1[C@H]1CCCN1C(=O)c1cc(OC)ccc1-2	x	244%	x	u	x	u
CC(=O)c1cn(CCCOc2ccccc2)c2ccccc12	-3%	-3%	-4	16µM*	-15%	u
CC1OC(OC2C=C3CCC4C(CCC5(C)C(c6ccc(=O)oc6)CCC45O)C3(C)CC2)C(O)C(OC2OC(CO)C(O)C(O)C2O)C1O (stereo not drawn)	0.18µM*	1%	-71*	0.18µM*	0.21µM*	0.16µM*
COc1nnc(-c2ccc(N3CCCCC3)c(NC(=O)c3ccccc3)c2)c2ccccc12	x	-7%	x	15µM*	x	u
CCC(C)NC(=O)c1c(N)n(CC2CCCO2)c2nc3ccccc3nc12 (stereo not drawn)	-18%	u	-57*	-29%	-28%	-14%
Cc1ccc2scc(N3CCN(C)CC3)c(=O)c2c1	x	-4%	x	-15%	x	-20%
COc1ccc(NC(=S)Nc2ncccc2C)c(OC)c1	10µM*	u	-78*	u	7.1µM*	-25%
CCc1ccc(-c2nc(CSCC(=O)N3CCN(c4ccc(F)cc4)CC3)c(C)o2)cc1	x	-17%	x	u	x	21µM*
CCCNC(=O)N1[C@H]2CC[C@@H]1C(C(=O)OC)=C(c1ccc(Cl)c(C(F)(F)F)c1)C2	-1%	3%	-11	15µM*	-2%	16µM*
CC1=C(C(=O)Nc2ccccc2)C(c2ccc(C)cc2)N=C(Nc2nc3ccccc3o2)N1 (stereo not drawn)	11µM*	u	-12	u	u	18µM*
O=C(Nc1ccc2c(c1)OCCO2)c1cccn(Cc2ccccc2)c1=O	x	-2%	x	u	x	u
CCN(CC)c1ccc(/C=C2\C(=O)NC(=O)N(Cc3ccco3)C2=O)cc1	2%	45µM*	u	-28%	4%	1%
CCNC1(c2cccs2)CCCCC1=O (stereo not drawn)	x	x	x	-16%[21.1 µM]	x	6%[21.1 µM]
Cc1cc2oc(=O)cc(-c3cc4ccccc4o3)c2cc1OC(=O)N(C)C	-1%	-4%	24	u	-13%	15µM*
c1ccc(-c2nn(-c3ccccc3)[n+](-c3ccccc3)n2)cc1	u	0%	15	0.41µM*	-16%	0.58µM*
CC1CN1P(=O)(Oc1ccc2ccccc2c1)N1CC1C (stereo not drawn)	8%	-8%	6	u	8%	u
